For ten compounds, Percent Effect results are on record in ChEMBL document CHEMBL3988442, “University of Dundee, Small-Polar-MMV Screening Library” (2021).

For some assays here: Measured potencies and affinities stand elsewhere.

Common to all, as to set-up: scale not given: direction of the effect not stated beside the values
Assay [1] has as its target Protein translocase subunit SecA (Escherichia coli (strain K12)) (UniProt P10408). Put plainly: Assay to Identify E. coli SecA ATPase Inhibitors. The class given is functional. Particulars: 30 µM.
Assay [2] deals with T1, Ubiquitin-activating enzyme e1, putative (Leishmania donovani (strain BPK282A1)) (UniProt E9BSI1).
T1 sequence (whole entry): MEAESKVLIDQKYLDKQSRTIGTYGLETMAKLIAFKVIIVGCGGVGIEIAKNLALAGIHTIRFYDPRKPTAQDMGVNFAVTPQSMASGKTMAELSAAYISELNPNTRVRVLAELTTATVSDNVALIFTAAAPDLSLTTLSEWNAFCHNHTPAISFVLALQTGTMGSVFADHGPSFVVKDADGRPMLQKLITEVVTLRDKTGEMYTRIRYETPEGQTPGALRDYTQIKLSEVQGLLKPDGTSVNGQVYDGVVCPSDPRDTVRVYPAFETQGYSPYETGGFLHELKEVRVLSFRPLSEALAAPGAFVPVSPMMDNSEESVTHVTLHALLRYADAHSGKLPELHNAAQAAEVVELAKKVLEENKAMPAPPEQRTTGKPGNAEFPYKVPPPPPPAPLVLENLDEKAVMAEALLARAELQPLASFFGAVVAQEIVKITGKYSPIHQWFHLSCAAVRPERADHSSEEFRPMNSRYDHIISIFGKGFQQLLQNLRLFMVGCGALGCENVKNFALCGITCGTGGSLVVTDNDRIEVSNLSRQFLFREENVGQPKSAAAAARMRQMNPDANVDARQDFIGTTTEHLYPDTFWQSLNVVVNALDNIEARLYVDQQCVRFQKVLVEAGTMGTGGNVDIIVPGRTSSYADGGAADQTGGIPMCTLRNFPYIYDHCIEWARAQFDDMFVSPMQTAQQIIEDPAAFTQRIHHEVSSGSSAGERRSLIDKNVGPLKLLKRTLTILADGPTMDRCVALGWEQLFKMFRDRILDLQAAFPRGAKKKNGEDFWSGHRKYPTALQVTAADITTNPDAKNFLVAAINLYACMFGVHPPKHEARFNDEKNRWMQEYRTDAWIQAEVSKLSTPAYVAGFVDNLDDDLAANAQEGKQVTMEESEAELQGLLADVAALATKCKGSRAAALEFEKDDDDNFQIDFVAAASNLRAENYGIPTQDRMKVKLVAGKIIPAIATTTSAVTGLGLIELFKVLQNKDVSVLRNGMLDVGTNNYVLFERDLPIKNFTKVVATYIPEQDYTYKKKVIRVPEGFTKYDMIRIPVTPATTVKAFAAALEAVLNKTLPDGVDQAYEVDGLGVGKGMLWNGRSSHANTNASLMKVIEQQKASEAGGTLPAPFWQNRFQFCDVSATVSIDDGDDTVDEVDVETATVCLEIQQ
Briefly: Leishmania donovani Ubiquitin Activating Enzyme (LdE1). The class given is functional. Particulars: 30 µM.

In assay [3] the target is AMP-activated protein kinase, AMPK (Homo sapiens) (UniProt P54646+O43741+P54619+Q9UGJ0+Q9Y478+Q13131+Q9UGI9). Briefly: AMP-dependent Kinase enzyme assay. An in vitro enzyme assay that detects ADP turnover that is directly proportional to AMPK activity. This uses naive AMPK that is activated during the assay with MK-8722. The class given is functional. Particulars: 30 µM.

The target in assay [4] is Sialic acid-binding Ig-like lectin 9 (Homo sapiens) (UniProt Q9Y336). Put plainly: Hs-Siglec9 ALPHAscreen SOP 20170721. Particulars: 10 µM.
The next assay has as its system Trypanosoma cruzi. Put plainly: Trypanosoma cruzi phosphomannomutase and mannose-1-phosphate guanylyltransferase assay. The class given is functional. Particulars: 10 µM.
Assay [5] addresses T2, Arginase-2, mitochondrial (Homo sapiens) (UniProt P78540).
T2 sequence (whole entry): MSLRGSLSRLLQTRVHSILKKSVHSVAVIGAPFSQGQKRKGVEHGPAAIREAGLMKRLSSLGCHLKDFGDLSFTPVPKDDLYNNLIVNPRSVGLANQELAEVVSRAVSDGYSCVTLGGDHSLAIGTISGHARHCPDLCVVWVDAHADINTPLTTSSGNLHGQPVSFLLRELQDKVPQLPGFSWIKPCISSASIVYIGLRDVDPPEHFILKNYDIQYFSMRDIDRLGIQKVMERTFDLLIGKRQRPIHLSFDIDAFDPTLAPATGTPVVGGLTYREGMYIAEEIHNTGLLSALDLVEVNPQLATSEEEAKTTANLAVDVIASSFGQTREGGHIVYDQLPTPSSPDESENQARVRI
Put plainly: in vitro enzyme assay to detect the production of urea directly proportional to the activity of Arginase II. Also: in the data most compounds retested in dose-response had high values. The class given is functional. Particulars: 33.3 µM.

Assay [6] deals with T3, Proteasome subunit beta (Trypanosoma cruzi) (UniProt O96673).
T3 sequence (whole entry): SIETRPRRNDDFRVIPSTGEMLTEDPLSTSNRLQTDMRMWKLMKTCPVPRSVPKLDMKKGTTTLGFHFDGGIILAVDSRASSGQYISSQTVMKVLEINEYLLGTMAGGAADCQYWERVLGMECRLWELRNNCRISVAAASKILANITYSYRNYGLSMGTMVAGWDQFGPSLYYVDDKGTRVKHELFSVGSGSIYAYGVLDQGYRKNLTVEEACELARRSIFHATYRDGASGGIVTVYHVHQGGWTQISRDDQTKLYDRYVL
Put plainly: Trypanosoma cruzi proteasome chymotrypsin-like activity (TcProtChymo) assay. Also: in the data most compounds retested in dose-response had high values. In kind it is functional. Particulars: 9.37 µM.

The species entered for another assay is Homo sapiens. Put plainly: To identify inhibition of the IFN signalling (Jak-Stat) pathway via expression of an eGFP reporter gene under the control of an IFN-stimulated response element (ISRE) containing MxA promoter. In kind it is functional. Particulars: 30 µM.
Assay [7] concerns the target T4, Tyrosyl-tRNA synthetase, putative (Trypanosoma cruzi (strain CL Brener)) (UniProt Q4DSP6).
T4 sequence (whole entry): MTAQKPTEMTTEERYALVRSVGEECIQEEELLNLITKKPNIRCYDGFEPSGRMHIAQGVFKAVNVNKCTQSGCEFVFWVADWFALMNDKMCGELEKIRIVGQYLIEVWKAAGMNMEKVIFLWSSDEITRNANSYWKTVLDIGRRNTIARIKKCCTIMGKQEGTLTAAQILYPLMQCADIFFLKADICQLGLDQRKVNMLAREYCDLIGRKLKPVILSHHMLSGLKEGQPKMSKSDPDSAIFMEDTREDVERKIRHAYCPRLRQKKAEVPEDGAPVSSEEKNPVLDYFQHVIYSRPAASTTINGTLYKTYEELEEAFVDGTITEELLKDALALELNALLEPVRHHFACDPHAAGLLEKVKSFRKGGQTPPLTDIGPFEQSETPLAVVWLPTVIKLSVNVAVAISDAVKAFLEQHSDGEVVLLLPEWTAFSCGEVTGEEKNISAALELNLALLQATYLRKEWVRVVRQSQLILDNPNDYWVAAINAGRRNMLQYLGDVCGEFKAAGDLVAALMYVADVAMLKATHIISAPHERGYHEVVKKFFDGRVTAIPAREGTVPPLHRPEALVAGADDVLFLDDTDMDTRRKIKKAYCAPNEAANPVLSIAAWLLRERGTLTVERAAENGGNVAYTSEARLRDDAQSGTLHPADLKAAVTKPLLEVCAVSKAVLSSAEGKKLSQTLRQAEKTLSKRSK
Briefly: Trypanosoma cruzi tyrosyl tRNA synthetase (TcYRS) _High Tyrosine SOP. Also: in the data most compounds retested in dose-response had high values. In kind it is functional. Particulars: 30 µM.

In assay [8] the target is T4, Tyrosyl-tRNA synthetase, putative (Trypanosoma cruzi (strain CL Brener)). Briefly: Trypanosoma cruzi tyrosyl tRNA synthetase (TcYRS) SOP. In kind it is functional. Particulars: 30 µM.
Assay [9] concerns the target Chromo domain-containing protein 1 (Saccharomyces cerevisiae (strain ATCC 204508 / S288c) (Baker's yeast)) (UniProt P32657). Briefly: ScCHD-1 Enzyme Inhibition Assay. Also: in the data most compounds retested in dose-response had high values. The class given is functional. Particulars: 30 µM.

Sequence of Protein translocase subunit SecA (Escherichia coli (strain K12)) (P10408 whole entry): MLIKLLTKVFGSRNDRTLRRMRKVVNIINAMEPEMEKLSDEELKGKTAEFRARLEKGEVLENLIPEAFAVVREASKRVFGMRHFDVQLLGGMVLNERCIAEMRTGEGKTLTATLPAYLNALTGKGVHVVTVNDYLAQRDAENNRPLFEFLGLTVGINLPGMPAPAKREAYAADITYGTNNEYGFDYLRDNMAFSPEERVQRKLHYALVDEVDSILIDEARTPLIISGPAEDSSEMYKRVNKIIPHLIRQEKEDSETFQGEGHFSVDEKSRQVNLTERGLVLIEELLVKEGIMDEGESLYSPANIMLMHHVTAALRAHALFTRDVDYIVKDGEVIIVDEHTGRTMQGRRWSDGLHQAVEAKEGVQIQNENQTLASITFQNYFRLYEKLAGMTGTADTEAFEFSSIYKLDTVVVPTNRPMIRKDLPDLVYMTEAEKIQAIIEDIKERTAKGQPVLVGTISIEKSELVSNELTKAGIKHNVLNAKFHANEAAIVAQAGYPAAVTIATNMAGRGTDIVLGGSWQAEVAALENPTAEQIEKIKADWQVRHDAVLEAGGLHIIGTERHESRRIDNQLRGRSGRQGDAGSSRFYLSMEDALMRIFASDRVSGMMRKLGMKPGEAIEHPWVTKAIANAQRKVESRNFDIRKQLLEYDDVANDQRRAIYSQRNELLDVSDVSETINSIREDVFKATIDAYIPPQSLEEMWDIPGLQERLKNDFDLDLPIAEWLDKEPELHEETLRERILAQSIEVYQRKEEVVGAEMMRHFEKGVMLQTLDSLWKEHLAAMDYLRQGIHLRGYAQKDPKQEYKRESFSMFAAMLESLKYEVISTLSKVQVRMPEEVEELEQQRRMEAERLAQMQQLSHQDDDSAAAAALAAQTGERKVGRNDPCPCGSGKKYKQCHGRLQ
Sequence of Sialic acid-binding Ig-like lectin 9 (Homo sapiens) (Q9Y336 whole entry): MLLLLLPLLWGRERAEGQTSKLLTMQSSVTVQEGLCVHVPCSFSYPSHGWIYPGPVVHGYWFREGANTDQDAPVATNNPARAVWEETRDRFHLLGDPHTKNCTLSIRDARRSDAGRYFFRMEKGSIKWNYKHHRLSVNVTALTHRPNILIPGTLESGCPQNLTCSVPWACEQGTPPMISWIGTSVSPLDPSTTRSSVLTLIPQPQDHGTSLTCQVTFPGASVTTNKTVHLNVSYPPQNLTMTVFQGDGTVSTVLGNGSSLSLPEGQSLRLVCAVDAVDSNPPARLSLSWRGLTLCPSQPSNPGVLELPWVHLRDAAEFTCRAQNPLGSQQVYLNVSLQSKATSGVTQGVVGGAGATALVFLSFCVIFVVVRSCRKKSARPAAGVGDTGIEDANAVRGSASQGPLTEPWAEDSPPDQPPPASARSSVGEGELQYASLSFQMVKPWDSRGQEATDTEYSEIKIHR
Sequence of Chromo domain-containing protein 1 (Saccharomyces cerevisiae (strain ATCC 204508 / S288c) (Baker's yeast)) (P32657 whole entry, the tested form may be a part): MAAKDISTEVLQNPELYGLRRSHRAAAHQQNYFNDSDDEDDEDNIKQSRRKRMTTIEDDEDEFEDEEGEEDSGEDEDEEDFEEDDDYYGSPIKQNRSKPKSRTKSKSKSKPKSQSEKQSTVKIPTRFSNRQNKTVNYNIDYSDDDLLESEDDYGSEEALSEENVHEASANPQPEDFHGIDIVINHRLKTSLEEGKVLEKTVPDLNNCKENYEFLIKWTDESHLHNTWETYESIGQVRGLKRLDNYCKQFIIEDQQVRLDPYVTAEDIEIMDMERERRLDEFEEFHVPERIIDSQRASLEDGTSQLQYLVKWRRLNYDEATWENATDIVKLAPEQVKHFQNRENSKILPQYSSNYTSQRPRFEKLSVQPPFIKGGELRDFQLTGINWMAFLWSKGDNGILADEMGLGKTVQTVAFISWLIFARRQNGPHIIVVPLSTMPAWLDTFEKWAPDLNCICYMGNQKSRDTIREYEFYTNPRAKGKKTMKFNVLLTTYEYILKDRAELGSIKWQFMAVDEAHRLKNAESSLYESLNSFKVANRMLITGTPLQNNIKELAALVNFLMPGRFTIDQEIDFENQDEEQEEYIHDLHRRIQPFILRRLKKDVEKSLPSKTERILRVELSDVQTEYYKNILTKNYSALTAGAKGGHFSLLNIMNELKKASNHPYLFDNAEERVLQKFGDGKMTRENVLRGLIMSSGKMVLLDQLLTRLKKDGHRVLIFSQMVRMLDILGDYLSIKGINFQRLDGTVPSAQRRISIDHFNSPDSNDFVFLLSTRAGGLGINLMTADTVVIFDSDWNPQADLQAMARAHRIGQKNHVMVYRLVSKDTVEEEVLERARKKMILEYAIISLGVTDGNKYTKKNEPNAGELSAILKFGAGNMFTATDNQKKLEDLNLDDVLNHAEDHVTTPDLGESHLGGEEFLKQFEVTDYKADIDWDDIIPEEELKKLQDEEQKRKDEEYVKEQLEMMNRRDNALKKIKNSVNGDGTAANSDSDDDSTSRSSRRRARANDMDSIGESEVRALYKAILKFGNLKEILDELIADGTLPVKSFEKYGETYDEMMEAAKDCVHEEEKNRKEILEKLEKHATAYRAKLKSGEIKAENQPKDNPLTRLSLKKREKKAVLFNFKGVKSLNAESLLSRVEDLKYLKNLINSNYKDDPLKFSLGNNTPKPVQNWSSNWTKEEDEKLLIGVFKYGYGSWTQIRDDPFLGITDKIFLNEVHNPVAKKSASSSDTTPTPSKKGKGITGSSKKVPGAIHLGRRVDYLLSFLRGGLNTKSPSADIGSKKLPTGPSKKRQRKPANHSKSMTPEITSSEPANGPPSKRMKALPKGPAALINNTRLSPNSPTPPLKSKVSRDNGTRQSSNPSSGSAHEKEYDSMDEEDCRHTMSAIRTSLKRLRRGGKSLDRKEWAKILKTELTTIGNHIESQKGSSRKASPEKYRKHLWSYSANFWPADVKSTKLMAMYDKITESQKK

In the case of `Cc1nccc([C@@H]2C[C@@H]3CCN(S(C)(=O)=O)C[C@H]3O2)n1`, the Percent Effect in assay [1] is -4.82%; in assay [2] it was 8.11%; in assay [3], -5.02%; in assay [4], 10.6%; in the assay on Trypanosoma cruzi, 7.14%; in [5] it was -0.744%. Also, the Percent Effect in assay [6] is 7.64%; in the assay listed under Homo sapiens, 6.16%; in assay [7] it was 8.6%; in assay [8] it was 13.6%; in assay [9], -3.19%.

For the compound `CC(C)Cc1cc(C(=O)NCCc2ccc(S(C)(=O)=O)cc2)[nH]n1`, the Percent Effect is -3.28% in assay [1]; 2.63% in [2]; 9.53% in [3]; 3.29% in assay [4]; 3.8% in the assay with Trypanosoma cruzi; 0% in assay [5]. For the same compound, the Percent Effect is 12.9% in [6]; 24% in the assay listed under Homo sapiens; 0% in [7]; 10.4% in assay [8]; -3.35% in assay [9].

As to `CC(C)C(=O)N1CCN(C(=O)CCc2nnc(-c3ccccc3)o2)CC1`, the Percent Effect is -1.03% in assay [1]; 5.06% in assay [2]; -0.0997% in assay [3]; 0.624% in assay [4]; -4.06% in the assay on Trypanosoma cruzi; 4.94% in [5]. For the same compound, the Percent Effect in [6] is 0.901%; in the assay listed under Homo sapiens, 16.1%; in assay [7] it was 3.45%; in assay [8], 8.86%; in assay [9] it was -7.27%.

As for `Cc1ccc(N2CC3(CCN(c4nccs4)C3)C2)nn1`, the Percent Effect in [1] was 0.227%; in [2], 2.74%; in [3], 1.72%; in assay [4], 6.68%; with Trypanosoma cruzi, -0.794%; in [5], 0.798%. Moreover, the Percent Effect in assay [6] was 14%; in the assay listed under Homo sapiens, 0.564%; in [7], 5.21%; in [8], 11.1%; in assay [9], 0.982%.

As to `CC(CNc1cncc(-n2cccn2)n1)N(C)c1ccccc1` (stereo not given), the Percent Effect in [1] is -0.428%; in assay [2], 0%; in assay [3], 9.04%; in [4], 7.11%; in the assay on Trypanosoma cruzi it was 0.374%; in assay [5], 0.712%. The Percent Effect in assay [6] is 1.52%; in the assay listed under Homo sapiens, 51.6%; in assay [7], 0.971%; in assay [8] it was 0%; in assay [9], -6.86%.

Take `O=C(N[C@@H]1CCNC[C@H]1O)c1ccc(F)c(Cl)c1`: the Percent Effect in assay [1] was -3.79%; in assay [2], 5.41%; in assay [3], 0.871%; in assay [4], 3.76%; in the assay with Trypanosoma cruzi it was -3.09%; in [5], -1.43%. The Percent Effect is 1.21% in [6]; -2.61% in the assay listed under Homo sapiens; 3.7% in [7]; 9.76% in [8]; -2.77% in [9].

Take `CN(C)C(=O)NC1COC2(CCN(Cc3nccn3C)CC2)C1` (stereo not given): the Percent Effect in assay [1] is 0.893%; in assay [2], 5.2%; in assay [3], -3.63%; in assay [4], 0.435%; with Trypanosoma cruzi, -7.2%; in assay [5] it was 5.81%. Further, the Percent Effect in [6] was 11.3%; in the assay filed under Homo sapiens, -0.051%; in assay [7], 5.29%; in [8], 6.41%; in [9], 0.228%.

In the case of `CC(C)(C)C(=O)NCCC(=O)NC(C)(C)c1ccc2c(c1)OCCO2`, the Percent Effect in assay [1] is -1.46%; in assay [2], -5.48%; in assay [3], 12.2%; in assay [4], -1.99%; with Trypanosoma cruzi, -0.783%; in assay [5], 5%. Moreover, the Percent Effect is 4.44% in assay [6]; -3.61% in the assay filed under Homo sapiens; 2.15% in assay [7]; 5% in [8]; 1.77% in assay [9].

Regarding `Cc1cc(=O)n2ncnc2n1CC(O)c1cc(F)ccc1F` (stereo not given), the Percent Effect in assay [1] is -4.1%; in assay [2], 18.4%; in assay [3], 1.21%; in [4], -4.45%; in the assay with Trypanosoma cruzi, 5.55%; in assay [5] it was 1.18%. Further, the Percent Effect in assay [6] is 15.6%; in the assay filed under Homo sapiens it was 6.3%; in assay [7] it was 5.32%; in assay [8], 20.8%; in assay [9], -3.49%.

Turning to `CSCc1cccc(S(=O)(=O)NCCCN2CCOCC2)c1`, the Percent Effect in [1] was -6.05%; in [2], 5.2%; in assay [3], 1.35%; in assay [4], 8.61%; with Trypanosoma cruzi it was 3.64%; in assay [5], -6.9%. Besides, the Percent Effect was 3.33% in assay [6]; -22.2% in the assay filed under Homo sapiens; 4.3% in [7]; 11.1% in assay [8]; -3.9% in assay [9].
